High-throughput results as filed in PubChem BioAssay.
BoNT-F LC inh = inhibitors of Botulinum neurotoxin F light chain protease. inhibition, % at 10 µM. 0.22% of 360,000 active. Multiplex microsphere protease cleavage assay, flow cytometry; in the data active means inhibition above about 35%, passing the limit was not always enough; inconclusive means no clear call, values can overlap the other calls
FBA Mtb inh = Mtb fructose-bisphosphate aldolase inhibition; P9WQA3; purified M. tuberculosis FBA, fluorescence read-out; inhibition, % at 1 µM; 2.3% of 360,000 active; AID 588726
Target sequence (P9WQA3 whole entry, looked up): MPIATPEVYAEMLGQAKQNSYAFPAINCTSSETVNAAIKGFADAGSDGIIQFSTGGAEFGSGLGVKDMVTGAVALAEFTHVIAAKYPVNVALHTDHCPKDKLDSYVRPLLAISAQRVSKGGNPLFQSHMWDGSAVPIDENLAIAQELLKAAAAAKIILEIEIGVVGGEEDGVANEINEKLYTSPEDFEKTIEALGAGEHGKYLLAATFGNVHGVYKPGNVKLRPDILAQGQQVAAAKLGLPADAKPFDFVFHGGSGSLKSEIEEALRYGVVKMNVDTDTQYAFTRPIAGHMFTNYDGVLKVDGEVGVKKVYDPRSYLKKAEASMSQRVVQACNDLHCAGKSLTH
Anthrax LF prot = anthrax lethal factor protease inhibition | multiplex microsphere protease cleavage assay, LF | inhibition, % at 10 µM | 0.12% of 360,000 active | AID 588501; in the data active means inhibition above about 30%; inconclusive means no clear call, values can overlap the other calls
GDH-TPI counter-1 = counter-screen for M. tuberculosis FBA inhibitors: GDH-TPI coupled enzymes; 1.2% of 360,000 active; AID 588335; inhibition, % at 4.8 µM; GDH-TPI coupled enzyme counterscreen, NADH absorbance; in the data active means inhibition above about 30%
Autofluor counter = compound fluorescence in toxin protease inhibitor counterscreen; compound autofluorescence counterscreen, microsphere flow cytometry; stronger effect = higher value; fluorescence intensity (no concentration beside the values); 3.1% of 360,000 active; AID 624483; in the data active means fluorescence intensity above about 16000; inconclusive means no clear call, values can overlap the other calls
BoNT A protease = BoNT A light chain protease inhibition; multiplex microsphere protease substrate cleavage, flow cytometry; inhibition, % at 10 µM; 0.17% of 360,000 active; AID 588499; in the data active means inhibition above about 30%; inconclusive means no clear call, values can overlap the other calls
Mtb FBA confirm = Mtb FBA inhibition, confirmed. shares compounds with FBA Mtb inh. purified M. tuberculosis FBA, fluorescence read-out. inhibition, % at 1 µM. 78% of 5,600 active
GDH-TPI counter-2 = counter-screen for M. tuberculosis FBA inhibitors: GDH-TPI coupled enzyme inhibition. AID 652141. shares compounds with FBA Mtb inh. GDH-TPI coupled enzyme counterscreen, fluorescence. 81% of 5,600 active. inhibition, % at 1 µM; in the data active means inhibition above about 10%
GDH-TPI dose = GDH-TPI dose response counter-screen for Mtb FBA; AID 652145; GDH-TPI coupled enzyme assay, fluorescence, artifact counterscreen; shares compounds with FBA Mtb inh; IC50, µM; 79% of 170 active; call rule not given here
Each line names hits and unclear results; the compound was inactive in the other large screens (follow-up assays come after a bar, where shown); ! = a repeat was not active. An excerpt weighted towards active compounds, which were near 6.7% of everything screened. Unless noted, no stated cut-off is given here; in the data, active means inhibition above about 27%; inactive means the rest.

CC(C)(C)OC(=O)N1C(=O)[C@](OC(=O)c2ccccc2)(c2ccccc2)c2cccc(F)c21	none (no result: FBA Mtb inh, GDH-TPI counter-1)
CCCC(C)NC(C)C(=O)NC1CCCC1 (stereo unspecified)	none
O=C(CN(CC1CCCO1)S(=O)(=O)c1ccc(S(=O)(=O)NCC2CCCO2)cc1)Nc1ccccc1 (stereo unspecified)	none
CCOC(=O)CN(c1ccccn1)S(=O)(=O)c1ccc(OC)cc1	FBA Mtb inh 46.3 | Mtb FBA confirm 137.6 | GDH-TPI counter-2 100.4
COc1cccc(/C=C(/C(=O)OCC(=O)NCC2CCCO2)c2ccccc2)c1 (stereo unspecified)	none
Cn1c(=O)c2cc(NC(=O)NCCc3cccs3)ccc2n1-c1ccc(C(C)(C)C)cc1	none
COc1ccccc1CC(=O)Nc1ccc(-c2nnc(-c3ccco3)o2)cc1	FBA Mtb inh 83.0 | Mtb FBA confirm 51.1 | GDH-TPI counter-2 42.1
CCc1ccn2cc(-c3ccc4c(c3)OCO4)nc2c1	FBA Mtb inh 91 | Mtb FBA confirm 65 | GDH-TPI counter-2 43
Cc1cc(C)cc(N2CC(O)=C(c3nc4ccccc4c(=O)[nH]3)C2=N)c1	FBA Mtb inh 34 | Mtb FBA confirm inactive | GDH-TPI counter-2 inactive
Cc1ccc(NCCC(=O)c2cccc([N+](=O)[O-])c2)c(C)c1	none
COc1ccc(NS(=O)(=O)CC(C)C)c(OC)c1	none
Cc1ccc2[nH]c3c(c2c1)CCC3=O	FBA Mtb inh 65 | Mtb FBA confirm active | GDH-TPI counter-2 162
CC1(C)Cc2nc(N3CCCC3)c(C#N)cc2CO1	FBA Mtb inh 110 | Mtb FBA confirm 66 | GDH-TPI counter-2 50
COC(=O)c1cc(C(=O)OC)cc(N2C(=O)CC(NNC(=O)c3ccc(C)cc3)C2=O)c1 (stereo unspecified)	none
CN(Cc1ccccc1)C(=O)c1[nH]cnc1C(=O)Nc1ccccc1	none
CCCNC(=O)c1c(N)n(-c2cccc(OC)c2)c2nc3ccccc3nc12	FBA Mtb inh 67.7, Autofluor counter 20561, BoNT A protease inconclusive | Mtb FBA confirm inactive | GDH-TPI counter-2 inactive
Cc1ccc(NC(=O)c2ccc(OC(=O)c3ccco3)cc2)cc1	none
CCc1ccc2nc3nc(C)cc(C)c3c(N)c2c1	FBA Mtb inh 34 | Mtb FBA confirm 103 | GDH-TPI counter-2 77
COc1ccc2c(COC(=O)CNS(=O)(=O)c3ccc(C)c(C)c3)cc(=O)oc2c1	FBA Mtb inh 73 | Mtb FBA confirm 31 | GDH-TPI counter-2 28
O=C(NCc1ccc(F)cc1)c1cnccn1	BoNT-F LC inh inconclusive
COc1ccc2[nH]c(C(=O)NCCCn3ccnc3)cc2c1	FBA Mtb inh 86 | Mtb FBA confirm 125 | GDH-TPI counter-2 90
CCCCn1c(-c2cccnc2)nc2cc3[nH]c(=O)c(C(C)C)nc3cc21	FBA Mtb inh 63.6, GDH-TPI counter-1 30.9 | Mtb FBA confirm active | GDH-TPI counter-2 170.1
Cc1ccc(NC(=S)Nc2cccc3ccccc23)cc1	none
O=C(NCc1ccccn1)c1nnc(Cc2ccc(Cl)cc2)o1	none
Cc1cc(C)nc(-n2ncc3c2CC(c2cccc(Cl)c2)CC3=O)n1 (stereo unspecified)	FBA Mtb inh 28.9 | Mtb FBA confirm 75.3 | GDH-TPI counter-2 55.7
CCS(=O)(=O)NCCc1csc(-c2ccc(OC)c(OC)c2)n1	FBA Mtb inh 55 (no result: BoNT-F LC inh, Anthrax LF prot, Autofluor counter, BoNT A protease) | Mtb FBA confirm inactive | GDH-TPI counter-2 inactive
Cc1cc(Cl)cc2c1NC(=O)[C@]21[C@@H]2C(=O)N(Cc3ccccc3)C(=O)[C@@H]2[C@@H]2CCCN21	none
CCNC(=S)N/N=C1\C(=O)c2cccc3cccc1c23	none
c1ccc(N2N=C(c3cccs3)CC2c2ccco2)cc1 (stereo unspecified)	FBA Mtb inh 78 | Mtb FBA confirm inactive | GDH-TPI counter-2 10
CCC(C(=O)NCCCc1ccccc1)n1nc(C)c2c(C)n(-c3ccccc3)nc2c1=O (stereo unspecified)	none
O=c1c2ccccc2c2ccccc2c(=O)n1CC1CCCO1 (stereo unspecified)	none
CCOC(=O)c1cnn2c(C(F)(F)F)cc(-c3ccco3)nc12	FBA Mtb inh 52.5 | Mtb FBA confirm active | GDH-TPI counter-2 159.6
CC(=O)Nc1ccc(C(=O)Nc2ccncc2)cc1	BoNT-F LC inh inconclusive
CCc1nnc(SCc2cn3c(C)cc(C)nc3n2)n1N	FBA Mtb inh 38.8 | Mtb FBA confirm 44.8 | GDH-TPI counter-2 53.1
CN(Cc1cnc2nc(N)nc(N)c2n1)c1ccc(C(=O)N[C@@H](CCC(=O)O)C(=O)O)cc1	FBA Mtb inh 108! | Mtb FBA confirm 119 | GDH-TPI counter-2 108
Cc1cc(C)nc(SCc2nnc(SCC(=O)Nc3nc(-c4ccccc4)cs3)n2C)n1	none
CCC(CC)NC(=O)CN1CCN(S(=O)(=O)c2cccs2)CC1	none
CCCCN(CC)C(=O)c1cc2cc3ccc(OC)cc3nc2o1	FBA Mtb inh 41, GDH-TPI counter-1 34 | Mtb FBA confirm 98 | GDH-TPI counter-2 78
COc1ccc(-c2cc3nc4c(c(=O)n3[nH]2)CCC4)cc1	FBA Mtb inh 38 | Mtb FBA confirm 151 | GDH-TPI counter-2 129
CCN(CC)CCNC(=O)c1cc2c(-c3cccc(OC)c3)nn(C)c2s1	FBA Mtb inh 60.4 | Mtb FBA confirm 173.0 | GDH-TPI counter-2 128.6
NC(=O)c1ccc[n+](CC(=O)OCCC23CC4CC(CC(C4)C2)C3)c1	none
Cc1ccccc1Cn1nc(C)c(NC(=O)c2noc3c2CC(C(C)(C)C)CC3)c1C (stereo unspecified)	none
Cc1cc(C)c(/C=N/NC(N)=O)c(C)c1/C=N/NC(N)=O	none
Cc1ccc(C(C(=O)NC2CCCCC2)N(CC2CCCO2)C(=O)CCCC(=O)Nc2ccccn2)cc1 (stereo unspecified)	none
Cc1cc(C(=O)N/N=C/c2ccc(OCc3ccccc3)cc2)c(C)o1	none
CCOC(=O)N1CCC(NC(=O)c2ccc3c(c2)N(Cc2ccc(F)cc2)CCS3)CC1	FBA Mtb inh 71 | Mtb FBA confirm 182 | GDH-TPI counter-2 151
Cc1cccc(CSc2nc3c(c(=O)[nH]2)CCCC3)c1	none
O=C1Nc2ccccc2OC1CC(=O)N1CCOCC1 (stereo unspecified)	none
Cc1nc(-c2cn[nH]c2)c2cc(C)oc2n1	FBA Mtb inh 26.9 | Mtb FBA confirm 133.6 | GDH-TPI counter-2 109.9
O=C(O)c1ccc(Cl)c(NCc2cccnc2)c1	BoNT-F LC inh inconclusive
COC(=O)c1c(S(N)(=O)=O)c2ccccc2n1C	FBA Mtb inh 33, Autofluor counter 21700 | Mtb FBA confirm active | GDH-TPI counter-2 active
CN1Cc2c(N3CCOCC3)nc3sc(C#N)c(N)c3c2CC1(C)C	BoNT-F LC inh inconclusive, FBA Mtb inh 78, BoNT A protease inconclusive | Mtb FBA confirm inactive | GDH-TPI counter-2 inactive | GDH-TPI dose 1.8
